The record followed here is PubChem BioAssay.

A number with no mark means an inactive call. No rule for the calls is given here.

In this experiment the target is Pantothenate synthetase (Mycobacterium tuberculosis (strain ATCC 25618 / H37Rv)) (UniProt P9WIL5). As to the kind of experiment: Recombinant Mtb pantothenate synthetase (PanC) inhibitors, coupled enzyme, confirmatory (AID 375).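 Also: 0% = full reaction with vehicle and 100% = no enzyme background.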 To be noted: coupled enzyme assay; at 10 µM, hits give high values.
Pantothenate synthetase (Mycobacterium tuberculosis (strain ATCC 25618 / H37Rv)), sequence (P9WIL5 whole entry, looked up): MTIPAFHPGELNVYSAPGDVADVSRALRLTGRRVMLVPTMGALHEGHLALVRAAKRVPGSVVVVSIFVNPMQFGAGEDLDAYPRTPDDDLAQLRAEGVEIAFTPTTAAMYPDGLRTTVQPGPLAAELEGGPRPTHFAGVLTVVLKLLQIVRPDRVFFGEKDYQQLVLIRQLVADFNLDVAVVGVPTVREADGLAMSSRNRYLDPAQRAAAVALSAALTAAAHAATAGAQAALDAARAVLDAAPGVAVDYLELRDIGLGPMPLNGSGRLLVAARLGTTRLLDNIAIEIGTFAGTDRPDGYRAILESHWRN
One may read the inhibition as the change of the read-out against control, counted positive when it falls. As for `CN(CC(=O)Nc1cccnc1)S(=O)(=O)c1cc(Cl)ccc1Cl`, the inhibition was 0%.
As for `O=C(Nc1ccc(S(=O)(=O)NCCc2ccccc2)cc1)c1ccc(Br)o1`, the inhibition is 3%.
Regarding `CC(C)N1C(=O)C2C(C(=O)NC3CCCCC3)C3C=CC2(O3)C1C(=O)NC1CCCC1` (centres undefined), the inhibition is 0%.
As to `O=C1CCC(C(=O)N(Cc2ccco2)C2(C(=O)NC3CCCC3)CCCCC2)N1` (centres undefined), the inhibition was 0%.
Then `CCN(CC)S(=O)(=O)N1CCC(C(=O)NCC2COc3ccccc3O2)CC1` (centres undefined), with 1%; and `CCOC(=O)c1c(NC(=O)c2ccoc2C)sc2c1CCC2`, with 7%.
For the compound `O=C(c1ccco1)N1CCN(C2=NS(=O)(=O)c3ccccc32)CC1`, the inhibition was 0%.
As to `Cc1c(Cl)cccc1Nc1ccccc1C(=O)O`, the inhibition is 1%.
In the case of `CC1(C)O[C@@H]2C[C@H]3[C@@H]4CCC5=CC(=O)C=C[C@]5(C)[C@@]4(F)[C@@H](O)C[C@]3(C)[C@]2(C(=O)CO)O1` it was 2%.
Turning to `COc1ccc2c(c1OC)C(=O)OC2Nn1cncn1` (centres undefined), the inhibition is 2%.
Turning to `CCOC(=O)c1ccccc1NC(=O)CSc1nnc(COc2ccccc2C)n1C`, the inhibition was 2%.
On to `CCOP(=O)(c1ccc(N(C)C)cc1)C(O)c1cc(OC)c(OC)c(OC)c1` (centres undefined), for which the inhibition was 0%.
With `Cc1cc(-c2ccccc2)nc2cc(C(N)=O)nn12`, the inhibition is 12%.
`CCCCN(Cc1cc2cc(OC)ccc2[nH]c1=O)C(=O)c1ccccn1`: the inhibition is 1%.
Then `Clc1ss/c(=N\c2ccccn2)c1Cl`, with 0%; and `Cc1ccc(C)c(NC(=O)CC(NCCCN2CCOCC2)C(=O)O)c1` (centres undefined), with 7%.
For `NC(=O)c1c(-c2ccccc2)oc2ccc(O)cc12`, the inhibition was 0%.
In the case of `CCCn1c(SCC(=O)NCc2ccco2)nc2c1c(=O)n(C)c(=O)n2C`, the inhibition is 11%.
With `Cc1c(NC(=O)c2ccc(COc3ccc4ccccc4c3)o2)c(=O)n(-c2ccccc2)n1C`, the inhibition is 0%.
Consider `CCC(Sc1ccc2nnc(-c3ccc(F)cc3)n2n1)C(=O)OC` (centres undefined), for which the inhibition was 0%.
In the case of `COCCn1c(=O)[nH]c2cc(C(=O)NCc3cccnc3)ccc2c1=O` it was 2%; in that of `N#Cc1nc(COc2ccccc2)oc1NCCCn1ccnc1`, 0%; in that of `CCCOc1cccc(C(=O)N(Cc2ccco2)C2CCS(=O)(=O)C2)c1` (centres undefined), 0%.
In the case of `Cc1cc(C(=O)O)ccc1-n1c(C)ccc1C` it was 6%; in that of `COc1ccc(C2C(C(=O)c3sc(C)nc3C)=C(O)C(=O)N2CCN(C)C)cc1` (centres undefined), 9%; in that of `Cc1ccc(C(c2sc3ncnn3c2O)N2CC(C)CC(C)C2)cc1` (centres undefined), 0%.
On to `Cn1c2ccccc2c2c(C(=O)NCCCN3CCCC3=O)cn(C3CCCCC3)c(=O)c21`, for which the inhibition was 8%.
For `COc1ccc(C2C(C#N)=C(N)Oc3cc4c(cc32)OCO4)cc1` (centres undefined), the inhibition is 0%.
Turning to `COC(=O)CCn1nnc(-c2ccc(C)cc2)n1`, the inhibition is 1%.
Consider `N[C@@H](C(=O)N[C@@H]1C(=O)N2C(C(=O)O)=C(Cl)CS[C@H]12)c1ccccc1`, for which the inhibition was 2%.
Take `COc1ccc(N2CCN(C(=O)CN3C(=O)C4CC=CCC4C3=O)CC2)cc1` (centres undefined): the inhibition was 0%.
For the compound `CC1=C(C(N)=O)C(c2ccc(Cl)cc2Cl)n2ncnc2N1` (centres undefined), the inhibition was 0%.
Regarding `CCOC(=O)c1sc2cccc(F)c2c1N`, the inhibition was 13%.
Then `CC(C(N)=O)N1C(=O)C2C3C=CC(C3)C2C1=O` (centres undefined), with 2%; and `CCOC(=O)c1[nH]cc(-c2ccccc2)c1N1CCOCC1`, with 0%.
Then `COCCCNC(=O)c1ccccc1NS(=O)(=O)c1ccc(C)cc1`, with 1%; and `CCN(CC)CCCC1(CN)OCCc2ccccc21` (centres undefined), with 0%.
In the case of `CCOc1ccc(NC(=O)CN(C)CC(=O)NC2CCCc3ccccc32)cc1OCC` (centres undefined) it was 7%.
On to `O=C(CN1CCN(c2ccc(F)cc2)CC1)OCc1ccccc1`, for which the inhibition is 3%.
